PP5 inh = PP5 phosphatase inhibitors, primary screen, biochemical, fluorescence. 320,000 tested, 0.18% active. purified PP5c, OMFP substrate fluorescence. inhibition, % at 6.7 µM. Serine/threonine-protein phosphatase 5 (Homo sapiens), P53041;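 active = inhibition above the campaign's mean inhibition across all tested compounds plus 3 SD, cut at about 9.5% in these data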;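 note: 0% = DMSO only and 100% = 100 µM cantharidin control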
Target sequence (P53041 whole entry, looked up): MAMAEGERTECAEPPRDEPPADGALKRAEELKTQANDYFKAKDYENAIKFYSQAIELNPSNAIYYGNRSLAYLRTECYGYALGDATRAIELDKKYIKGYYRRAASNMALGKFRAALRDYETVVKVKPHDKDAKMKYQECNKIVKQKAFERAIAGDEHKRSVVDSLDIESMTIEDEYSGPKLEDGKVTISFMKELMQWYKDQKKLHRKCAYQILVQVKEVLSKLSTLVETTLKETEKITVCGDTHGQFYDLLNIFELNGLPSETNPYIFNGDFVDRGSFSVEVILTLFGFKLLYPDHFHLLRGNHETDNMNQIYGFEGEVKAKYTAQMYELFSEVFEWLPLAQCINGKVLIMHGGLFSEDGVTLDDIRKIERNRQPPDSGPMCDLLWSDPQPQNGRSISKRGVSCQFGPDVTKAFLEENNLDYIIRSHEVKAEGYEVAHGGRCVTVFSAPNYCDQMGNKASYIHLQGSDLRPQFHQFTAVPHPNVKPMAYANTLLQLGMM
PP1 counter = PP1-alpha phosphatase inhibitors, primary screen, counter-screen for PP5 inhibitor project, biochemical, fluorescence, OMFP substrate, single point. Serine/threonine-protein phosphatase PP1-alpha catalytic subunit (Homo sapiens), P62136. purified PP1alpha. inhibition, % at 6.7 µM. 320,000 tested, 0.9% active;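 active = inhibition above the mean inhibition of all tested compounds plus 3 SD, computed separately for each screening campaign, cut at about 15% in these data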
ZTA counter = counter-screen for EBNA-1 inhibitors: inhibitors of Epstein-Barr virus ZTA | 320,000 tested, 0.15% active | ZTA-DNA binding, fluorescence polarization | P03206 | inhibition, % at 11 µM; in the data active = inhibition above about 33%
EBNA-1 inh = EBNA-1 DNA-binding inhibitors, primary screen, biochemical, fluorescence polarization; inhibition, % at 14.8 µM; 300,000 tested, 0.34% active; in the data active = inhibition above about 28%
MsrA act = bovine MsrA enzyme activators, primary screen, biochemical, absorbance, HTS; 360,000 tested, 0.3% active; activation, % at 10.6 µM; Methionine sulfoxide reductase A (Bos taurus); purified bovine MsrA, absorbance read-out; in the data active = activation above about 7.5%;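 note: 0% = vehicle and 100% = reference activator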
MsrA inh = bovine MsrA enzyme inhibitors, primary screen, biochemical, absorbance, HTS; purified bovine MsrA, absorbance read-out; 360,000 tested, 0.75% active; inhibition, % at 15.5 µM;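 note: 0% = vehicle wells with enzyme and 100% = reference inhibitor wells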
MsrA inh confirm = bovine MsrA inhibitors, retest, confirmation, biochemical, absorbance, HTS. shares compounds with MsrA inh. purified bovine MsrA, absorbance read-out. inhibition, % at 15.5 µM. 2,300 tested, 41% active;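 note: coupled to thioredoxin reductase with NADPH and selenocystamine and DMSO as substrate; 0% = vehicle only and 100% = full effect of reference inhibitor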
Active calls of the source: *; . = no result given. An excerpt weighted towards active compounds, which were near 2.3% of everything screened. Cut-off read from the data, not from the text of the source, unless noted: active = inhibition above about 4.5%; inactive = the rest.

SMILES | PP5 inh | PP1 counter | ZTA counter | EBNA-1 inh | MsrA act | MsrA inh | MsrA inh confirm
O=C(CSc1ccc(F)cc1)NCCc1ccc(Cl)cc1 | 2.5 | -1.8 | -8.4 | -6.3 | 2.6 | 0.1 | .
COc1ccc(/C=N/NC(=O)c2cc(-c3ccccc3)nc3ccccc23)c(OC)c1 | 6.1 | -5.0 | 0.0 | -9.9 | -5.6 | 5.4* | 3.7
CS(=O)(=O)N1CCN(c2ccc([N+](=O)[O-])c(NCc3cccnc3)c2)CC1 | 1.2 | -0.6 | 6.2 | -7.4 | -8.5 | 5.6* | 4.1
COc1ccc(-c2cc(C(=O)N3CCN(C(c4ccccc4)c4ccccc4)CC3)no2)cc1 | 0.4 | 4.1 | 1.0 | 6.0 | -3.2 | . | .
COc1cc(OC)cc(C(=O)NCC(=O)OCc2ccc(Cl)c(Cl)c2)c1 | 3.0 | 0.4 | -0.6 | . | -2.4 | 1.4 | .
COC(=O)c1c(C)c2c(C)cc3ccccn3c-2c1C(=O)OC | 5.1 | -2.9 | -1.0 | -12.8 | -2.1 | 4.7* | 3.2
Cc1ccc(S(=O)(=O)N2CCN(C(=O)c3ccc(-n4cncn4)c([N+](=O)[O-])c3)CC2)c(C)c1 | . | . | . | . | -2.1 | 1.0 | .
O=C(Nc1nc2cc3c(cc2s1)OCCO3)c1ccco1 | 3.5 | -0.2 | 6.7 | 0.8 | -10.8 | 4.7* | 4.7*
COc1ccc(Nc2nccc(-c3cccc(N)c3)n2)cc1 | 2.2 | -1.2 | -0.6 | -12.6 | -1.7 | 0.4 | .
O=C1N=C(C=c2ccc(=Cc3[nH]c(=O)[nH]c3O)cc2)C(=O)N1 | 0.8 | 5.7 | 2.0 | -2.2 | . | . | .
Cc1cc(=O)[nH]c(-c2cccnc2)n1 | -1.7 | -1.3 | 10.8 | 12.6 | -3.4 | 0.1 | .
Cc1nnc(SCC(=O)NCCN2C(=O)CSC2=O)n1-c1ccccc1 | 1.3 | -4.9 | -2.9 | -9.3 | -8.0 | -1.0 | .
CCOc1ccccc1-c1cc(C(=O)N/N=C/c2ccc(O)c(OC)c2)c2ccccc2n1 | 4.8 | 0.1 | -6.0 | 5.9 | -7.0 | 4.9* | 1.7
Cc1noc(/C=C/c2cccnc2)c1[N+](=O)[O-] | 2.1 | -0.1 | 13.3 | -8.1 | -10.4 | 5.3* | 2.7
CCC(=O)OCCNc1cc(Sc2nc3ccccc3[nH]2)c2nonc2c1[N+](=O)[O-] | -0.5 | -1.7 | -2.4 | -21.2 | -16.7 | 5.0* | 1.6
CCN(CC)c1ccc(N2C(=NC(=O)C3CC3)SC3CS(=O)(=O)CC32)cc1 (configuration not stated) | 0.4 | -0.9 | -0.1 | -5.1 | -9.1 | 0.9 | .
O=C(CN1C(=O)S/C(=C\c2cccs2)C1=O)Nc1ccc(O)cc1C(=O)O | 1.3 | 4.4 | -4.6 | 1.9 | -12.3 | 5.1* | 4.1
CCOc1cc(/C=C2/C(=O)ON=C2C)cc(Br)c1O | 0.9 | 2.5 | -2.1 | -1.7 | -11.5 | 5.0* | 2.7
Cc1c(O)nc(SCC(=O)Nc2ccc3c4c(cccc24)CC3)n(-c2ccc(F)cc2)c1=O | 1.1 | 1.5 | -26.0 | 8.4 | -4.7 | 0.4 | .
CNc1oc(-c2ccc(Cl)cc2)nc1C#N | 2.7 | -0.9 | 1.8 | 4.5 | -3.7 | 4.8* | 1.9
COc1ccc(NC(=O)N(C)C[C@@H]2OCCCC[C@@H](C)Oc3ccc(NS(C)(=O)=O)cc3C(=O)N([C@H](C)CO)C[C@@H]2C)cc1 | . | . | . | . | . | -0.3 | .
O=C(N/N=C/c1cccnc1)/C(=C\c1cccs1)NC(=O)c1ccccc1 | -8.6 | -5.2 | -2.7 | -4.6 | 3.1 | 7.3* | 4.7*
CCOc1cc(/C=C(/C#N)c2ccc(F)cc2)ccc1OCc1ccc(C(=O)O)o1 | 3.9 | 1.4 | -0.7 | -12.7 | -10.0 | 6.7* | 4.5
Cc1cccc(/N=C/c2nc(-c3ccccc3Br)oc2O)n1 | 2.1 | 4.2 | -18.8 | -9.3 | -6.9 | 1.2 | .
Nc1ccc(C(=O)CC(=O)Nc2ccc(Cl)cc2)cc1 | 0.6 | 0.4 | -23.5 | -2.4 | 0.1 | 5.0* | 1.1
SMILES | PP5 inh | PP1 counter | ZTA counter | EBNA-1 inh | MsrA act | MsrA inh | MsrA inh confirm
CC(C)C(=O)N1CCN(c2ccc([N+](=O)[O-])c(NC(C)c3ccccc3)c2)CC1 (configuration not stated) | 4.3 | 3.9 | -4.5 | -13.7 | -2.6 | 11.8* | 7.2*
O=C(CCN1C(=O)/C(=C/c2ccc(Cl)cc2)SC1=S)Nc1cccc(C(=O)O)c1 | -0.6 | -1.4 | 2.0 | 2.2 | -1.9 | 0.2 | .
CCS(=O)(=O)c1ccc(N=Nc2ccc(O)c3ncccc23)c(OC)c1 | . | . | . | . | -4.6 | 2.4 | .
CS(=O)(=O)c1ccc(NS(=O)(=O)c2ccc(Cl)c(C(=O)NCc3ccco3)c2)cc1 | 1.6 | -1.9 | 3.7 | . | -8.9 | 0.6 | .
CCC(C)C(NC(=O)C1CCC(C)CC1)C(=O)NCc1ccccn1 (configuration not stated) | -1.5 | -2.1 | -3.4 | 11.7 | -7.0 | 0.6 | .
CN(C)c1ccc(/C=C(/NC(=O)c2ccccc2)C(=O)N2CCCC2)cc1 | 0.8 | 1.8 | -11.6 | -8.5 | -3.8 | 5.4* | 3.1
O=C(NNC(=S)NC(=O)c1ccco1)c1ccc(NC(=O)c2ccccc2)cc1 | 2.3 | 5.2 | 9.0 | -0.8 | -0.2 | 5.2* | 2.6
Cc1c(C(=O)N/N=C/c2cccs2)nc2ccccn12 | 0.2 | 0.7 | -14.9 | -12.1 | -0.9 | 6.6* | 6.4*
O=C(O)C1CC=CCC1C(=O)N1CCN(c2nc(-c3ccccc3)c3ccccc3n2)CC1 (configuration not stated) | 3.3 | 5.0 | -23.4 | 10.2 | -4.2 | -0.6 | .
O=S1(=O)N=C(N2CCCc3ccccc32)c2ccccc21 | 0.1 | -3.1 | -0.7 | -5.7 | -2.1 | 10.1* | 3.3
CCOC(=O)C(=CNc1ccc(Oc2cncc(Cl)c2)nc1)C(=O)OCC | 0.7 | -3.6 | -2.3 | -5.4 | -10.1 | 0.8 | .
O=C(CSC(=S)N1CCCC1)N/N=C/c1c(O)[nH]c(=S)[nH]c1=O | . | . | . | . | -1.3 | 5.2* | 5.2*
COc1cc(/C=N/NC(=O)[C@H](Cc2c[nH]c3ccccc23)NC(=O)OCC(C)C)cc([N+](=O)[O-])c1O | -0.8 | -5.1 | 15.3 | -2.5 | -6.8 | 6.4* | 4.4
COc1cc(/C=N/NC(=O)c2cc[n+]([O-])cc2)ccc1O | -1.8 | -2.4 | -7.4 | -0.9 | -0.9 | 7.5* | 5.2*
CCC[C@H]1CN(c2ccc(Br)cc2)C(=O)[C@@H]1CC(=O)Nc1ccc(OC)cc1 | . | . | . | . | -1.7 | -0.7 | .
CCOc1ccccc1N(CC(=O)NCCc1ccccc1)C(=O)CCC(=O)Nc1ccccn1 | 1.2 | 0.5 | 1.2 | 4.3 | 3.0 | 1.0 | .
CCOC(=O)c1c(NC(=O)COC(=O)/C=C/c2ccco2)sc2c1CC(C)(C)NC2(C)C | 1.2 | -1.2 | 12.5 | -5.3 | -2.8 | 8.7* | 14.5*
COc1cc(/C=N/N(C)c2ccccc2)ccc1O | 3.9 | -0.7 | -9.7 | -2.9 | -1.4 | 5.3* | 4.2

Assay outcomes as filed in PubChem.
